# Reference: PubChem BioAssay (NCATS)
# Several values for one entry are separate records, joined by “and”; a condition that tells them apart may be missing. Identical values can stand only once. Values without a mark were called inactive. Results filed as inconclusive are left out. Activity calls are given as the source filed them. Unless noted, the call rests on the fitted dose curve; in most records, active means well fitted curve in the direction sought with a large enough effect; inconclusive means small, poorly fitted or top-dose-only effect, or another doubt; inactive means no such curve, though single readings can be large; an effect the other way counts as inactive or inconclusive.
# How the values were obtained:
# [1] = biological target: Tyrosine-protein kinase Yes (Homo sapiens) (UniProt P07947); experiment: qHTS for small molecule inhibitors of Yes1 kinase: Primary Screen (AID 686947);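 further: plate controls were DMSO with enzyme for no effect and no-enzyme DMSO wells for full effect; nearly all actives have a fitted effect of over 60% in size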
# Chain of Tyrosine-protein kinase Yes (Homo sapiens) (P07947 whole entry, looked up): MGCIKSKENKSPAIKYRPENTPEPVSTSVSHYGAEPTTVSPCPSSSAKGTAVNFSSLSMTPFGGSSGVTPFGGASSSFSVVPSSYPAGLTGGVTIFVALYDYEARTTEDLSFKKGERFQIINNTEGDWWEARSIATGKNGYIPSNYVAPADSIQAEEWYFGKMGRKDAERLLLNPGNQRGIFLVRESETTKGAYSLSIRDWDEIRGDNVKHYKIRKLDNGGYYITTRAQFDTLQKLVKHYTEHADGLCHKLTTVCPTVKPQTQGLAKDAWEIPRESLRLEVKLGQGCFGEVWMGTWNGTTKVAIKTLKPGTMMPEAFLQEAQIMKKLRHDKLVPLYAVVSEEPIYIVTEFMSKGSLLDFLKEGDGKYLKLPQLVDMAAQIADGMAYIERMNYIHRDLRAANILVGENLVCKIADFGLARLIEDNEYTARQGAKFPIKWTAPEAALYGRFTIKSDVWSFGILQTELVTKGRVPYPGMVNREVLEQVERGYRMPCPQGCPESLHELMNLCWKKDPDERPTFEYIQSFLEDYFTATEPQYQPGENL
# Summary of the method: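 ADP-Glo luminescence readout; final 4 nM Yes1, 0.1 mM ATP, 0.3 mg/mL poly(E4Y), Tris pH 7.5, MgCl2, DTT, Brij-35. 20 min compound preincubation, 60 min reaction at RT. Normalized to DMSO wells with and without enzyme.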
# [2] = qHTS assay for small molecule agonists of the antioxidant response element (ARE) signaling pathway (AID 651741; active means well fitted activation curve with a large enough effect in the signal ratio; the % refers to the signal ratio; further: potency means the concentration at half of the fitted maximal effect)
# Summary of the method: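 ARE-bla HepG2 cells (beta-lactamase reporter under ARE control) were plated at 2,000 cells/well, preincubated 5 h at 37 C/5% CO2, then treated with DMSO-dissolved compounds for 16 h at 37 C; LiveBLAzer B/G FRET substrate added, fluorescence read after 2 h at room temperature.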
# [3] = qHTS assay for small molecule activators of the nuclear factor-kappa B (NF-kB) signaling pathway (AID 651749; active means well fitted activation curve with a large enough effect in the signal ratio; the % refers to the signal ratio; further: series mostly up to about 77 µM; % of control where 0% means no effect); settings: NF-kB-bla ME-180 cells, beta-lactamase FRET ratio, 16 h; active compounds read high
# Summary of the method: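 ME-180 cells stably carrying a beta-lactamase reporter under an NF-kB response element were exposed to compound or DMSO vehicle for 16 hr at 37C, 5% CO2. Pathway activation was read by FRET, since reporter expression disrupts FRET.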
# [4] = qHTS assay for small molecule disruptors of the mitochondrial membrane potential - 1 hr assay (AID 651754; calls by dose curve; further: potency means the concentration at half of the fitted maximal effect; nearly all actives have a fitted effect of over 35% in size)
# Summary of the method: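 HepG2 cells, attached overnight at 37C, were exposed to compound or DMSO vehicle for 1 hr at 37C, 5% CO2, then stained with Mito-MPS dye for 30 min. Red aggregate versus green monomer fluorescence reports membrane potential.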
# [5] = qHTS assay for small molecule disruptors of the mitochondrial membrane potential - 5 hr assay (AID 651755; calls by dose curve; further: potency means the concentration at half of the fitted maximal effect; nearly all actives have a fitted effect of over 40% in size)
# Summary of the method: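 HepG2 cells, attached overnight at 37C, were exposed to compound or DMSO for 5 hr at 37C, 5% CO2. Mito-MPS dye was then added for 30 min, and fluorescence read at 490/535 nm (monomers) and 540/590 nm (aggregates).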
# [6] = biological target: Tumor necrosis factor (Homo sapiens) (UniProt P01375); experiment: qHTS assay to identify small molecules that stimulate Tumor Necrosis Factor-alpha (TNF-alpha) secretion (AID 651757; active means well fitted curve in the direction sought with a large enough effect in the signal ratio; the % refers to the signal ratio; further: 0% is about no effect)
# Chain of Tumor necrosis factor (Homo sapiens) (P01375 whole entry, looked up): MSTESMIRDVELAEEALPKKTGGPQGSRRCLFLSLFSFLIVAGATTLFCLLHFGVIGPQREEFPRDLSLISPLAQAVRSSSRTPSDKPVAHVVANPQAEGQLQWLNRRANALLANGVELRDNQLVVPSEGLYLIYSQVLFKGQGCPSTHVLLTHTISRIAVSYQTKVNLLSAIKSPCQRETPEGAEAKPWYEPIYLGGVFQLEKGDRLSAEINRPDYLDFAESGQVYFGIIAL
# Summary of the method: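 THP-1 cells were exposed to compounds for 17 hrs at 37 C, after which secreted TNF-alpha was measured by homogeneous HTRF (TR-FRET) using cryptate- and XL665-labeled anti-TNF-alpha antibodies, read after 3 hr at room temperature.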
# [7] = qHTS assay for environmental chemicals that activate the Aryl hydrocarbon Receptor (AhR) signaling pathway (AID 651777); settings: 1A2-DRE human hepatoma cells, luciferase, 24 h; activation: active compounds read high; further: % of control where 0% means no effect; nearly all actives have a fitted effect of over 15% in size
# Summary of the method: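 1A2-DRE human hepatoma reporter line; 1,200 cells/well; cmpd or DMSO 24 h, 37 C/5% CO2; One-Glo 30 min RT; luciferase lum.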
# [8] = biological target: Peroxisome proliferator-activated receptor alpha (Homo sapiens) (UniProt Q07869); experiment: qHTS assay for small molecule agonists of the peroxisome proliferator-activated receptor alpha (PPARalpha) signaling pathway (AID 651778); settings: PathHunter PPARalpha complementation, chemiluminescence, 6 h; max response: active compounds read high; further: % of control where 0% means no effect
# Chain of Peroxisome proliferator-activated receptor alpha (Homo sapiens) (Q07869 whole entry, looked up): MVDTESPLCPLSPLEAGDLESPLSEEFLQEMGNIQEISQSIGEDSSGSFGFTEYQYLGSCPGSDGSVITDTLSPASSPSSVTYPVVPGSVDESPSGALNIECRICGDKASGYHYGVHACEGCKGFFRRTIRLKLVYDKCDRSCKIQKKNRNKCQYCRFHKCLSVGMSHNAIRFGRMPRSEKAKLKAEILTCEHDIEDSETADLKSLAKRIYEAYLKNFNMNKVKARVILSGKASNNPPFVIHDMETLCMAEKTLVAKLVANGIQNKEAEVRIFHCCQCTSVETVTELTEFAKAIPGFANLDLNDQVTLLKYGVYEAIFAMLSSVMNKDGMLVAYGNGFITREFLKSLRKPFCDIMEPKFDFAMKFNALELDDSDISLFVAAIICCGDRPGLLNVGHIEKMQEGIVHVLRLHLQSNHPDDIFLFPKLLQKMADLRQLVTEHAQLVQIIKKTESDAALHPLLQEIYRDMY
# Summary of the method: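 Cells plated at 2,000/well and held overnight at 37 C, 5% CO2, then compound added by pin tool for 6 hr; after PathHunter detection reagent and 60 min at room temperature, chemiluminescence from enzyme complementation was read.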
# [9] = qHTS assay to identify small molecules that stimulate interleukin-8 (IL-8) secretion (AID 651758; active means well fitted activation curve with a large enough effect in the signal ratio; the % refers to the signal ratio; further: potency means the concentration at half of the fitted maximal effect)
# Summary of the method: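 THP-1, 2000 cells/well; cpd 16 h, 37 C; add cryptate + XL665 anti-IL-8 Abs; RT 1-3 h; TR-FRET read.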
# [10] = biological target: Nuclear receptor ROR-gamma (Homo sapiens) (UniProt P51449); experiment: qHTS assay for small molecule antagonists of the retinoid-related orphan receptor gamma (ROR-gamma) signaling pathway (AID 651802); further: potency means the concentration at half of the fitted maximal effect; nearly all actives have a fitted effect of over 60% in size
# Chain of Nuclear receptor ROR-gamma (Homo sapiens) (P51449 whole entry, looked up): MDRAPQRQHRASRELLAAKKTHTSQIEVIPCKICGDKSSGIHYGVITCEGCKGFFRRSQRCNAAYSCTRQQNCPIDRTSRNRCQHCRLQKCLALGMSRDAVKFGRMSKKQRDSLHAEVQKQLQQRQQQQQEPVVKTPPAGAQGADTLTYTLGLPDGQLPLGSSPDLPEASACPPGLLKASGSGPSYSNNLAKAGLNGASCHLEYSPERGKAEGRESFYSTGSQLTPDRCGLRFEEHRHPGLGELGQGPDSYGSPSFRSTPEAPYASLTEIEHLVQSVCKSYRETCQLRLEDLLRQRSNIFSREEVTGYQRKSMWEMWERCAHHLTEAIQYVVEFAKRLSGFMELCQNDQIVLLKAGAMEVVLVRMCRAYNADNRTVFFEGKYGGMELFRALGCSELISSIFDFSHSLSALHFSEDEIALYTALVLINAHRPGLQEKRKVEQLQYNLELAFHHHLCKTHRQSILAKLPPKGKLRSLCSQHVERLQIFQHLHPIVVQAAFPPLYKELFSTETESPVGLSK
# Summary of the method: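 CHO cells carrying TET-inducible ROR-gamma and an ROR response element–luciferase reporter were exposed to compound, then induced with doxycycline. After 16hr at 37C, luminescence was read; lower signal indicates antagonism.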
structure (smiles),measurement,setting,value
CC1=C2C[C@@H]3[C@@H](CC=C4C[C@@H](O)CC[C@@]43C)[C@@H]2CC[C@]12O[C@H]1C[C@H](C)CN[C@H]1[C@H]2C,Potency,[1],inactive
Oc1ccc(Cl)cc1Cc1ccccc1,Potency,[2],54.5 µM (active) and 42.2 µM (active)
same,activation,[3],-0.62% and 0.873%
same,Potency,[4],18.8 µM (active)
same,Potency,[5],21.1 µM (active)
same,outcome,[6],inactive
same,activation,[7],0.74% and 2.47%
same,max response,[8],14% and 4.54%
Cn1cc(C2=C(c3cn(C4CCN(Cc5ccccn5)CC4)c4ccccc34)C(=O)NC2=O)c2ccccc21,Potency,[1],inactive
Oc1cc(Cl)ccc1Oc1ccc(Cl)cc1Cl,Potency,[2],54.5 µM (active)
same,activation,[3],2.77%
same,max response,[8],13.1%
COc1cc2c(c(OC)c1OC)-c1ccc(OC)c(=O)cc1[C@@H](NC(C)=O)CC2,Potency,[2],0.075 µM (active)
same,Potency,[9],53.1 nM (active) and 47.3 nM (active)
same,Potency,[10],335 nM (active) and 119 nM (active)
C[C@@H]1[C@@H](CC(C[C@H]2O[C@@H]3O[C@]4(C)CC[C@@H]5[C@H](C)CC[C@@H]([C@H]2C)[C@@]35OO4)C[S+](=O)([O-])c2ccc(COC(=O)N(C)C)cc2)O[C@@H]2O[C@]3(C)CC[C@H]4[C@H](C)CC[C@@H]1[C@@]24OO3 (some centres undefined),Potency,[1],inactive
COC1(CS(=O)c2ccccc2)CCN(CCc2c[nH]c3ccc(F)cc23)CC1 (centres undefined),Potency,[1],inactive
Clc1ccc(COC(Cn2ccnc2)c2ccc(Cl)cc2Cl)cc1 (centres undefined),outcome,[6],inactive
same,max response,[8],-5.88%
